Among the data in PubChem BioAssay (NCATS) are max response values, retold here.

Values joined by “and” are separate entries in the source; they are usually repeats but may differ in a detail not shown here. Equal entries are not always repeated. Inconclusive results are not listed.

The experiment in a line: qHTS Assay for Lipid Storage Modulators (AID 1519). Particulars: Drosophila S3 cells, BODIPY lipid droplet/cell ratio, laser cytometry; measured here: cell count channel max response; cells loaded with oleic acid. A digest of the protocol:
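Cells seeded at 5,000 per well were treated with compounds over a concentration series and loaded with oleic acid (400 uM, as added). Lipid droplet fluorescence (488 nm excitation, 500-530 nm channel) was read by laser-scanning cytometry and normalized to 20 uM Triacsin C.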
For orientation: In qHTS, concentration-response curves come from the screen itself.
For the molecule `CC(C)(C#N)O[C@H]1OC(CO)C(O)C(O)C1O` (stereo not given in full), the max response is 13.6%.
In the case of `CC1CC2CC(=O)C3CCCN4CCCC2[C@]34C1` (stereo not given in full), the max response was found to be 9.37%.
For `CC1CC[C@]2(NC1)OC1CC3C4CC=C5CC(O)CC[C@@]5(C)C4CC[C@]3(C)C1C2C` (stereo not given in full) the value was 14.9%; for `CNC(=O)Oc1cccc2c1OC(C)(C)C2`, 5.85%; for `NC(CO)Cc1ccccc1` (stereo not given), 17.3%.
As to `O=C(O)c1nn(Cc2ccc(Cl)c(Cl)c2)c2ccccc12`, the max response is 10.4%.
The figure for `CNc1ccccc1C(=O)O` is 25%; for `CC(N)C(O)c1ccc(O)c(O)c1` (stereo not given) it is 10.7% and 5.9%.
In the case of `C[C@@]12CC(c3ccoc3)OC(=O)C1CC[C@@]1(C)C2C2C=C[C@@]1(O)C(=O)O2` (stereo not given in full), the max response turned out to be 24.2%.
The figure for `CC(=O)OC1C(=O)[C@]2(C)C(O)CC3OC[C@]3(OC(C)=O)C2[C@@H](OC(=O)c2ccccc2)[C@]2(O)CC(O)C(C)=C1C2(C)C` (stereo not given in full) is 3.27%; for `Cc1c(O)c(O)cc2c1CC=C1[C@]3(C)CC[C@]4(C)CC[C@@](C)(C(=O)O)CC4[C@]3(C)CC[C@]12C` (stereo not given in full) it is 19.2%; for `N#C/C(=C\c1cccc(O)c1)C(=O)O` it is 0.883%.
Turning to `CC(=O)C1CCC2C3CCC4CC(O)CCC4(C)C3CC(O)C12C` (stereo not given), the max response came to 3.25%.
For `COc1cc2c(cc1OC)[C@@H]1C(=O)c3ccc(O)c(CC=C(C)C)c3OC1CO2` (stereo not given in full) the value was 14.6%; for `C[C@@]12CCC3C(CC[C@@H]4CC(O)CC[C@@]34C)C1CCC2O` (stereo not given in full), 18.2%; for `CCC(C)C(=O)OC1C(O)C2C(CN3CC(C)CCC3[C@]2(C)O)C2C[C@]34O[C@@]5(O)C(OC(=O)C(C)(O)C(C)O)CCC3(C)C5C(OC(C)=O)C(OC(C)=O)C4[C@@]21O` (stereo not given in full), 24.4%.
For `N#CC(O[C@@H]1OC(COC2OC(CO)C(O)C(O)[C@@H]2O)C(O)C(O)C1O)c1ccccc1` (stereo not given in full), the max response was -0.407%.
For `CCN1C[C@@]2(OC(=O)c3ccccc3NC(C)=O)CCC(OC)[C@@]34C5CC6C(OC)C[C@@](O)(C(CC23)[C@@H]14)C5(O)C6OC` (stereo not given in full) the value was 10.9%; for `CCOC(=O)C1C(C=C(C)C)C1(C)C` (stereo not given), -1.43%.
`FC(F)(F)c1cccc(N2CCNCC2)c1`: the max response is -7.45%.
The figure for `CC(N)[C@@H](O)c1ccccc1` (stereo not given in full) is 11.6%; for `CC1C(=O)OC2C(O)C34C5OC(=O)[C@@]3(OC3OC(=O)[C@H](O)[C@]34C(C(C)(C)C)C5O)[C@]12O` (stereo not given in full) it is 13.6%.
The figure for `CC(=O)OC1CC[C@]2(C)C(CCC3C2CC[C@]2(C)C(C4=CC(=O)OC4)C(OC(C)=O)CC32O)C1` (stereo not given in full) is 1.24%; for `C[C@]12CCC3C(C=CC4=CC(=O)CC[C@]43C)C1CC[C@]2(O)CCC(=O)O` (stereo not given in full) it is 28.8%.
For `CC1C(=O)OC2CCN3CC=C(COC(=O)[C@](C)(O)[C@]1(C)O)C23` (stereo not given in full) the value was -2.74%; for `C/C=C(/C)C(=O)OC1CC[C@]2(C)C3CCC4[C@]5(O)CC(O)[C@]6(O)C(CN7CC(C)CCC7[C@]6(C)O)[C@]5(O)C[C@@]42O[C@]13O` (stereo not given in full), 6.5%; for `CC1O[C@@H](OC2CC[C@@]3(C=O)C4CC[C@]5(C)C(C6=CC(=O)OC6)CC[C@@]5(O)C4CC[C@]3(O)C2)C(O)C(O)C1O` (stereo not given in full), -0.564%.
On to `COc1ccc(/C=C/c2cc(O)cc(O)c2)cc1`, for which the max response worked out at 1.7%.
For `CNC(Cc1c[nH]c2ccccc12)C(=O)O` (stereo not given) the value was 11.7%; for `COC1C(O)C(C)O[C@H](OC2CC[C@@]3(C=O)C4CC[C@]5(C)C(C6=CC(=O)OC6)CC[C@@]5(O)C4CC[C@@H]3C2)C1O` (stereo not given in full), 21.5%.
The figure for `O=C(NC(=O)c1ccccc1Cl)Nc1ccc(OC(F)(F)F)cc1` is 0.34%.
The figure for `CC(=O)OC1CC(OC(C)=O)[C@]2(C)C(CC(OC(C)=O)[C@]3(C)C2CC[C@@]2(C)C(c4ccoc4)C[C@H]4O[C@]432)C1(C)C` (stereo not given in full) is 9.38%; for `CCC(N)C(O)c1ccc(O)c(O)c1` (stereo not given) it is 7.01%.
For `CC(=O)C1CC[C@H]2C3CC[C@@H]4CC(O)CC[C@@]4(C)C3CC[C@]12C` (stereo not given in full), the max response worked out at 9.69%.
For `O=C(O)CCC1NCC2CC1CN1CCCCC21` (stereo not given) the value was 3.62%; for `CC1(C)N([O-])[N+](=O)C1(C)Br` (stereo not given), -4.64%.
On to `COc1cc2c3cc1Oc1c(OC)c(OC)cc4c1C(Cc1cccc(c1)Oc1ccc(c(O)c1)CC3N(C)CC2)N(C)CC4` (stereo not given), for which the max response worked out at 15.8%.
As for `COC[C@]12CN(C=O)C3C4C(OC)C1[C@@]3(C1CC3(O)C(OC)C(O)C4(OC(C)=O)C1C3OC(=O)c1ccccc1)[C@@H](OC)CC2O` (stereo not given in full), the max response is -6.49%.
For the molecule `COc1cc2c(c(OC)c1OC)-c1ccc(O)c(=O)cc1C(NC(C)=O)CC2` (stereo not given), the max response is 16.6%.
For `CN1C2CC3CC1C(O3)C2O` (stereo not given) the value was -4.71%.
